From article PMC12136788
Where a chain is given by its changes, count along the chain named. The full ranking holds about 24,000 sequences; the median of “enrichment r” is about 0.99, and the highest 2% start at about 3.7. The full list was thinned out, with the highest values kept by preference.

T1: UNK ZnF1-3 (human, UniProt Q9C0B0 31-174)
T1 sequence: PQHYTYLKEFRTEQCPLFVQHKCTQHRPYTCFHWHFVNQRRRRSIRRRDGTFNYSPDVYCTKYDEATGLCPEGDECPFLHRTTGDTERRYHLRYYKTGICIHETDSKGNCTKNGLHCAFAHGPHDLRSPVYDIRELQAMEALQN

B1: 28740388_28740508_4059_3pUTR_ENSMUSG00000048271_ENSMUST00000114884|mouse|control|control (ssRNA)
RNA: GGGAGUUCUACAGUCCGACGAUCUUUGAGCUGGUAACAUUCUUUCCUGAAUCUAAAACUCUGUGACCAAUCACAUAGCAGGAUCACGAAGAACAAGGUCUACAUGCAUUAUAAGCACUCGGAAACAAAAGAACACGAGAACAGCAACAGAGGAUUGAGCAUCA
B2: chr7:149068622:149068623:-_ENSMUSG00000025139_ENSMUST00000001950|mus_hu|mus_mus_mus_hu_False|58_98 (ssRNA)
RNA: GGGAGUUCUACAGUCCGACGAUCGUGAGGCCUCUGAGUGAGGUUCCUGGUCUGUCCUGGGUUAGAGUUGUUAAUAUCACUAAGUGGACCAUCUAGAACGUUCCAGUCCCGCCUGACACCUUCAUUCCCAAUGGAGAAGAAAUCCAACAGAGGAUUGAGCAUCA
B3: chr14:21343309:21343310:-_ENSMUSG00000021816_ENSMUST00000161445|mus_hu|motif|central (ssRNA)
RNA: GGGAGUUCUACAGUCCGACGAUCAGGAUCGGACCAUAACAAGUCACACAUUGGUCCAAAUGCAGGUGGCUCUUUGAAUCGGUCGGAUCUCCUAAUAUCAUCCAGUGUGUGUAUUUCUGGUGAAAGUCCACCAUGAACACAAAGCAACAGAGGAUUGAGCAUCA
B4: chr1:78194255:78194256:-_ENSG00000077254_ENST00000357428|hu_mus|motif|central (ssRNA)
RNA: GGGAGUUCUACAGUCCGACGAUCAUUGCUGUCCUCAGGAAAGCCUUUGGAGCCACUCUCAUUUUCUGCUUUCUCGCUGCUGCGGCAAGACUCGCACGACUGAAAAUCCACAUCUGACUGGCUCUUCUCUUCCUCCACCGUCUCCAACAGAGGAUUGAGCAUCA
B5: chr7:128503047:128503048:+_ENSG00000128524_ENST00000249289|hu_mus|FALSE|FALSE (ssRNA)
RNA: GGGAGUUCUACAGUCCGACGAUCGGUGGUAUCCUUCUCCACUACCAGGAAAUUAGGGUGGCGGUUCUUGUUUAGCUCCCCUAUGCCGCCCAACAGGAAACCAGUCACCGUGUCCUCGUCUCCAAUCACCGCGAUUAGCUUACCCAACAGAGGAUUGAGCAUCA
B6: chr14:62214197:62214198:+_ENSG00000100644_ENST00000337138|hu_hu|FALSE|FALSE (ssRNA)
RNA: GGGAGUUCUACAGUCCGACGAUCAGCAUUAUUAUUUAUGUAAAAUGUGAAAAAAAAGGUGUAAAAAUUUUUCAACUGCCUAUGAUCAUGAUGAAAGGUUACUGCCUUCUUACAAAAAUUAUAUUGGCAUCUUCUUAAAAAUAACAACAGAGGAUUGAGCAUCA
B7: chr14:48151594:48151595:+_ENSMUSG00000037536_ENSMUST00000168833|mus_mus|FALSE|FALSE (ssRNA)
RNA: GGGAGUUCUACAGUCCGACGAUCAUUGAAGUUUUUUUAAAAAAUUUUUAACCAGACAAAAGGAUGCACAACAUUUUAAUCUAUUAUAUGAUAUUGUCUUAUUCUGUGGUGAUUAUGUUUAGUCAGCUGUUCAUAAUAUACAAUCAACAGAGGAUUGAGCAUCA
B8: chr1:66485654:66485655:+_ENSMUSG00000015222_ENSMUST00000024639|mus_mus|FALSE|FALSE (ssRNA)
RNA: GGGAGUUCUACAGUCCGACGAUCAAUUUUUUAUAUAAAAUUGUAACAAUUACUACAGUUGGGGGAUGAAAUUAUUUCUCUAUGGUUUGUAAAGAAUGAAUAUGACACCUGCUCAGAGCCCACUCCUGCCAAGAGCUCAUGCCUCAACAGAGGAUUGAGCAUCA
B9: chr1:66485654:66485655:+_ENSMUSG00000015222_ENSMUST00000024639|mus_mus|motif|central (ssRNA)
RNA: B8 RNA with U80G, A81G
B10: chrX:17854524:17854525:+_ENSMUSG00000037369_ENSMUST00000044484|mus_hu|motif|central (ssRNA)
RNA: GGGAGUUCUACAGUCCGACGAUCUCGUGAAUUACUCUCAUUAGUGACAAAAAGCAGAUCAAAAACCUCCACUUCACAAAUGCGGCAGUAAUGAGCUGGUUCUUCUUUUGUCCGCCCAUGCCAUAUAAUCUCUUUUCCUGCAGCCAACAGAGGAUUGAGCAUCA
B11: chr1:58468927:58468928:-_ENSMUSG00000026034_ENSMUST00000148330|mus_mus|mus_mus_mus_hu_False|58_78 (ssRNA)
RNA: GGGAGUUCUACAGUCCGACGAUCAAUUACUGAAAAAGAUGUUCAUUACCUUAGCUAGGCCAUGUAUGAACCAAAUUAUCUAAAAAAAAUAAACAUGGCAAUAUAAAAAUGUUAAGAAUUUACAAAGCUGUACAAAAUAACUUACAACAGAGGAUUGAGCAUCA
B12: chr1:58468927:58468928:-_ENSMUSG00000026034_ENSMUST00000148330|mus_mus|mus_mus_mus_hu_False|18_78 (ssRNA)
RNA: B11 RNA with U78C, U80C, A84C, U118A, U119A, C122A, A123C, A124U, A125U, G126A
B13: chr10:117127018:117127019:-_ENSMUSG00000020184_ENSMUST00000020408|mus_hu|FALSE|FALSE (ssRNA)
RNA: GGGAGUUCUACAGUCCGACGAUCAACAGAGCAAGACUCGGUCUCAAAAAAAAUAAUAAGUUACAUUUAAAUGUCAUAUACAUAUUUAAGAAAAAAAAAAACCAAGUACUUCUCAUUUAAGACAGAGUAGAAAUUAUUUAAAAUCAACAGAGGAUUGAGCAUCA
B14: 30669026_30669146_122_CDS_ENSG00000108666_ENST00000577809|human|control|control (ssRNA)
RNA: GGGAGUUCUACAGUCCGACGAUCGCGAUAGCUGUAAAGACAGUAGUGGCUGCUGGACGGCGGCUCGAGUCUCCGCUCCUCGGCUGAGCCUCCCUCUUCGCUGCUCUCUAGUUCCUUUUCAUCUCCAUCCAUCGACUCCUGCAACAACAGAGGAUUGAGCAUCA

Each binder was assayed against T1, UNK ZnF1-3 (assay: nsRBNS (natural sequence RNA bind-n-seq); RBNS binding buffer (assumed for nsRBNS): 25 mM Tris pH 7.5, 150 mM KCl, 3 mM MgCl2, 0.01% Triton X-100, 500 ug/ml BSA, 20 U/ml SUPERase-In, 4 C; UNK is unkempt and MSI1 is Musashi-1; names of the RNAs are library labels; protein concentration not given here; high values mean tight binding).

Binder | binding signal
B1 | 1.22 enrichment R
B2 | 0.755 enrichment R
B3 | 0.921 enrichment R
B4 | 0.703 enrichment R
B5 | 0.494 enrichment R
B6 | 29 enrichment R
B7 | 3.47 enrichment R
B8 | 2.92 enrichment R
B9 | 4.27 enrichment R
B10 | 0.845 enrichment R
B11 | 3.96 enrichment R
B12 | 1.35 enrichment R
B13 | 18 enrichment R
B14 | 0.51 enrichment R
